Experimental data from ChEMBL document CHEMBL1157539, “Thousands of chemical starting points for antimalarial lead identification” (Nature, 2010).

tested on: Plasmodium falciparum; assay: GSK_TCMDC: Inhibition of Plasmodium falciparum 3D7 in whole red blood cells, using parasite LDH activity as an index of growth. Test compounds present at 2uM; type: functional

SMILES	Inhibition
OC(Cn1ccnc1)(c1ccc(Cl)cc1Cl)C1CCCCC1 (stereo not given)	98%
CC(C)[C@@H](C(=O)NCc1cccc(C(F)(F)F)c1)N1C(=O)CCC1C(=O)Nc1ccc([N+](=O)[O-])cc1 (stereo not given in full)	94%
Nc1nc(N)c2c(ccc3c2ccn3Cc2ccc(OCc3ccccc3)cc2)n1	98%
CCC1CCCCN1S(=O)(=O)c1ccc(NC(=O)c2cc(C)on2)cc1 (stereo not given)	86%
Cl.O=C(Nc1ccc2nccc(N3CCN4CCC[C@H]4C3)c2c1)c1ccc(Cl)c(Cl)c1	100%
CN(C)Cc1ccc2cc(NC(=O)c3ccc(-c4ccc(Cl)cc4)cc3)ccc2n1.O=C(O)C(F)(F)F	86%
O=C(Nc1ccc(Br)cc1)N(CCN1CCOCC1)CC(O)COc1ccc(Cl)c(F)c1.O=C(O)C(F)(F)F (stereo not given)	98%
O=C(O)c1cc(OCC(O)COc2ccc(O)c(C(=O)O)c2)ccc1O	99%
N#CCCN1CCN(Cc2cccc(-c3ccc(-c4nc5cc(F)ccc5[nH]4)cc3)c2)CC1.O=C(O)C(F)(F)F	100%
COc1ccc(C(=O)Nc2cc(Br)c3c(c2)CNCC3)cc1Br.Cl	97%
Cc1nc(N2CCC(C)CC2)c2c3c(sc2n1)CCCC3	93%
CC(C)(CNC(=O)C1CCN(Cc2ccc(Cl)cc2)CC1)c1nc(-c2ccc(Cl)c(O)c2)c(-c2ccncc2)[nH]1.Cl	100%
COc1c(C=NNc2nc(=Nc3ccccc3)[nH]c(=Nc3ccccc3)[nH]2)ccc(Br)c1O	98%
CCOC(=O)c1ccc(NC(=O)Nc2ccc(-c3cccc(-c4nc5ccccc5[nH]4)c3)cc2)cc1	100%
CC(C)c1ccc(CN2CCC(CNC(=O)c3cc(-c4ccc(N(C)C)cc4)cs3)C2)cc1.O=C(O)C(F)(F)F (stereo not given)	83%
O=C(/C=C/c1ccc(Cl)c(Cl)c1)NCCCCCN1CCCN(C(=O)Nc2cccc(C(F)(F)F)c2)CC1	96%
NC1CCN(Cc2ccc(-c3ccc(-c4nc5cc(F)ccc5[nH]4)s3)cc2)C1.O=C(O)C(F)(F)F (stereo not given)	100%
CS(=O)(=O)O.FC(F)(F)COc1ccc2ccccc2c1CCNCCCCNCCc1c(OCC(F)(F)F)ccc2ccccc12	100%
O=C(Nc1ccc(C(=O)Oc2ccc(-c3ccccc3)cc2)cc1)N[C@@H](Cc1ccc(O)cc1)C(=O)NC1CCN(Cc2ccc(O)cc2)C1.O=C(O)C(F)(F)F (stereo not given in full)	94%
Cc1noc(C)c1-c1cccc(CNCc2ccc(-c3ccc(-c4nc5cc(C(F)(F)F)ccc5[nH]4)s3)cc2)c1.O=C(O)C(F)(F)F	100%

SMILES	Inhibition
CN(C)CCNCc1ccc(-c2ccc3c(Nc4ccc(F)cc4Cl)ccnc3c2)o1	100%
N=C(N)NC(=O)Nc1ccc(Cl)c(Cl)c1	95%
CCNc1cc(C)nc(Nc2ccc(NC(=O)C3CCCC3)cc2)n1	99%
CCC(CSC1CCCCC1)N(C)CCN(C)C(CC)CSC1CCCCC1.Cl (stereo not given)	98%
O=C(Nc1ccccc1Cc1ccccc1)c1ccccc1C(F)(F)F	99%
COC(=O)c1cccc(CNCc2cccc(-c3ccc(-c4nc5cc(C(F)(F)F)ccc5[nH]4)cc3)c2)c1.O=C(O)C(F)(F)F	100%
CC(C)CCCC(C)(C)NC[C@@H](O)[C@H](Cc1ccccc1)NC(=O)c1cccc(OCC2CC2)c1	96%
CC1CN(Cc2csc(Nc3ccccc3)n2)CC(C)O1 (stereo not given)	91%
O=C(COc1ccc(F)cc1)NC1CCN(c2ccnc3cc(Cl)ccc23)C1.O=C(O)C(F)(F)F (stereo not given)	100%
CCN(CC)CCN(Cc1ccc(-c2ccc(C(F)(F)F)cc2)cc1)C(=O)Cn1c(SCc2ccc(F)cc2)nc(=O)c2ccccc21.O=C(O)C(O)C(O)C(=O)O	98%
Cl.c1ccc(Oc2ccc(Nc3ccnc4cc(-c5ccc(CN6CCNCC6)o5)ccc34)cc2)nc1	100%
Cc1nc(C)c(-c2ccc(S(=O)(=O)c3ccc(Cl)cc3)cc2)c(O)c1Cl	98%
Cc1nc(-c2cccc(Nc3nccc(NCC(O)c4ccc(C(F)(F)F)cc4)n3)c2)cs1 (stereo not given)	100%
CN1CCCN(Cc2cccc(-c3cccc(NC(=O)c4ccc(Cl)cc4)c3)c2)CC1.O=C(O)C(F)(F)F	100%
CCNC(=O)Nc1cccc(-c2cccc(-c3nc4cccc(C)c4[nH]3)c2)c1	85%
CCCCCCNc1cc(C)nc(NC(=N)Nc2cccc(C(F)(F)F)c2)n1	100%
COc1ccc(Br)cc1/C=C/C(=O)Nc1cccc(C2CCCN(C)C2)c1.O=CO (stereo not given)	99%
Cc1cccc2nc(-c3ccc(-c4cccc(C(=O)N5CCCCC5C(C)O)c4)s3)[nH]c12 (stereo not given)	100%
Cc1cc(C2CCN(CCCCNC(=O)c3ccc(-c4ccc(C(F)(F)F)cc4)cc3)CC2)c(C)cc1OCCO	99%
COc1ccc(Nc2nc(N3CCCC3)c3ccccc3n2)cc1.Cl	100%
